Sampled rows, rich in hits. Any-hit rate of the full collection: about 2.1%.
TDP-43 yeast inh: qHTS of TDP-43 Inhibitors; TDP-43 expressing yeast growth rescue, BacTiter-Glo, 24 h; Potency, µM (doses to about 46.1 µM), for inactives: at the highest dose growth rescue (activation), hits mostly activators; hit rate 1.8% among 410,000; AID 652104, 2013; also: % of control where 0% means no effect; nearly all actives have a fitted effect of over 50% in size
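Readout is BacTiter-Glo luminescence of cell growth, so inhibitors register as activators. TDP-43-expressing yeast at OD600=0.02 in galactose medium, after raffinose pregrowth to mid-log, were incubated with compound for 24 hr at 30 deg C.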
FUS yeast rescue: qHTS for Suppressors of FUS Proteinopathy: Primary screen using FUS-linked yeast assay; S. cerevisiae FUS-expressing, growth rescue, OD600, 24 h; Potency, µM (top dose mostly 76.6 µM), usual class: activators; hit rate 0.24% among 390,000;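 also: plate controls were DMSO vehicle for no effect and reference control for full effect; nearly all actives have a fitted effect of over 55% in size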
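Steps: raffinose overnight preculture; dilution to OD 0.005 in 2% galactose minimal medium; compound addition (concentration series); 24hr at 30C, 99% humidity; absorbance read at 600 nm.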
aSyn yeast inh: qHTS of alpha-syn Inhibitors. Yeast expressing alpha-synuclein, growth rescue, BacTiter-Glo, 24 h. Potency, µM (titrated, usually from 46.1 µM), for the others: top-dose growth rescue (activation), hits mostly activators. hit rate 0.14% among 370,000; also: % of control where 0% means no effect; nearly all actives have a fitted effect of over 65% in size
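Screening used galactose-induced yeast with toxic alpha-synuclein levels, exposed to compound for 24 hr at 30 deg C. Cell growth, read with BacTiter-Glo luminescence, gave the measured signal.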
Abeta yeast res: qHTS for compounds that reverse cellular toxicity of Amyloid beta (A-beta) peptide in yeast: Primary Screen; yeast expressing A-beta42, growth rescue, OD600, 48 h; response scale: 0% DMSO, 100% iron-clioquinol control; Potency, µM (series often up to 46.1 µM), hits mostly activators; hit rate 0.063% among 410,000; also: nearly all actives have a fitted effect of over 55% in size
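Yeast A-beta toxicity model in growth medium with pinned compounds, 48 h at 30 C; growth read as absorbance at 600 nm. Normalized to FeCl3/clioquinol equimolar mix (positive) and DMSO (negative).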
* = called active by the depositor; i = inactive; ? = inconclusive; . = no result given; [ ] = another dose, or the depositor's remark. Calls follow the shape of the dose curve; as a rule, active = well fitted curve in the direction sought with a large enough effect; inconclusive = small, poorly fitted or top-dose-only effect, or another doubt; inactive = no such curve, though single readings can be large; an effect the other way counts as inactive or inconclusive. Potency is read from the fitted curve at half-maximal effect.

SMILES	TDP-43 yeast inh	FUS yeast rescue	aSyn yeast inh	Abeta yeast res
COc1ccc(-c2noc(CSc3nnc(Cc4ccccc4)n3-c3cccc(C)c3)n2)cc1	2.6%	?	.	i
C[C@H](NC(=O)c1ccco1)C(=O)Nc1nc(-c2ccccn2)cs1	15.5%	.	-3.3%	i
Cc1ccc(S(=O)(=O)n2nccc2-c2c(-c3ccccc3)noc2C)cc1	-13.2%	i	0.8%	i
O=[N+]([O-])c1cccc(C=NNc2ccc3ccccc3n2)c1O	?	.	2µM*	i
CC1CCC2(CCC(=O)N2C[C@@H](O)c2ccccc2)CC1 (some centres not stated)	.	i	.	.
O=C(Cc1c(Cl)cccc1Cl)OCC(=O)N1CCc2ccccc2C1	19.2%	.	4.8%	i
Fc1cccc(CNC(=S)OC2CCC23CCC(c2ccccc2)CC3)c1 (configuration not stated)	.	i	.	.
COc1ccccc1-c1nnc(-c2ccc(N3CCOCC3)cc2)o1	12.6µM*	i	12.6%	i
COc1ccc(C(C)=O)cc1COC(=O)C1CCN(C(=O)c2ccc(Cl)cc2)CC1	20µM*	?	0.7%[1.84 µM]	i
O=C(c1cc(Cl)cc(Cl)c1)N1CC[C@H]2[C@H](CCCN2Cc2ccccc2)C1	.	i	.	.
Cc1ccc(-c2cc(C(=O)N=Nc3c(O)[nH]c4ccccc34)[nH]n2)cc1C	.	i	.	.
CCOC(=O)Cc1csc(NC(=O)c2cccc(Cl)c2)n1	?	i	0.1%	i
Cc1ccccc1OC(C)C(=O)Nc1ccc2c(c1)OCCO2 (configuration not stated)	11.2µM*	i	6.2%	i
COC(=O)[C@]12C[C@H](CC(=O)NCc3cccs3)C(=O)N(Cc3ccco3)C1=C[C@H](C1CCCC1)O[C@@H]2C	.	i	.	.
CC(=O)OC[C@@H]1CN(Cc2ccccc2)C[C@H](n2cnc3c(N4CCN(c5ccccc5)CC4)ncnc32)O1	17.8µM*	i	0.4%	i
COC(=O)[C@]12C[C@H](CC(=O)N3CCCCC3)C(=O)N(Cc3ccco3)C1=C[C@H](COCc1ccccc1)O[C@@H]2C	.	i	.	.
Cn1c(SCc2nc(-c3ccc(Br)cc3)no2)nnc1-c1ccco1	0.0%	i	3.2%	i
Cc1cccc(NC(=O)c2cc(S(=O)(=O)N(C)c3ccc(F)cc3)ccc2Cl)n1	11.2µM*	i	-4.5%	i
O=C(CCNc1ccc(Cl)cc1)c1cccs1	12.2%	i	10.1%	i
CCS(=O)(=O)c1nc2ccccc2n1Cc1ccccc1Cl	15.8µM*	i	-4.2%	i
COC(=O)C[C@@H]1CC[C@H]2[C@@H](COc3ccc(NS(=O)(=O)c4ccccc4F)cc3C(=O)N2C)O1	.	i	.	.
c1ccc(-c2csc(Nc3ccc4c(c3)OCO4)n2)cc1	14.1µM*	i	-1.3%	i
Cc1cc(N/N=C/c2ccc(F)cc2)nc(-n2nc(C)cc2C)n1	14.6%	i	9.4%	12.6µM*
Cc1ccc(C)c(Nc2cc(C)nc(-c3ccccc3O)n2)c1	14.1µM*	i	-17.5%	i
COc1ccc(-c2cc(NC=O)c3ncc(-c4ccc(C(C)=O)cc4)n3c2)cn1	24.1%	?	0.2%	i
SMILES	TDP-43 yeast inh	FUS yeast rescue	aSyn yeast inh	Abeta yeast res
COc1cc(OC)c(C(=O)O/N=C(\N)c2cccc(C)c2)cc1OC	?	i	-54.3%	i
C=CC[C@@H](CC(=O)N[C@@H](CO)Cc1ccccc1)C(=O)N[C@@H](C)COC(=O)[C@@H](CC=C)Cc1ccc(F)cc1	8.0%	17.8µM*	-2.4%	i
C=CCC[C@H](CCCCC)OC(=O)/C=C/[C@H](O)[C@@H](O)C[C@H](O)CC=C	12.6%	i	?	i
O=C(COc1ccc2c(c1)CCC2)NCc1ccccc1	11.2µM*	.	8.6%	i
COc1ccc(OC)c(NC(=O)CSc2c3c(nc4cc(Cl)ccc24)CCCC3)c1	20µM*	i	.	i
O=C(COC(=O)CNC(=O)c1ccccc1Cl)NC1CCCC1	-33.4%	i	-3.8%	i
COc1cccc(N2CC(NC(=O)COc3ccc4ccccc4c3)CC2=O)c1 (configuration not stated)	14.1µM*	i	.	?
